From PubChem
MCF10A rerep: A quantitative high throughput screen for small molecules that induce DNA re-replication in MCF 10a normal breast cells; AID 624296, 2012; 350,000 compounds, 2.9% hits; Potency, µM (top dose mostly 46.1 µM), inactives show at the highest dose activity, positive = re-replication, usual class: activators; MCF 10A DNA re-replication, Hoechst nuclear intensity, 48 h; also: % of control where 0% means no effect; nearly all actives have a fitted effect of over 50% in size
KB-V1 MDR tox: qHTS assay for MDR1-selective chemotherapeutics: Primary screen using the drug-selected MDR subline cells KB-V1; 400,000 compounds, 3.4% hits; KB-V1 MDR cells viability, CellTiter-Glo, 72 h; Potency, µM (top dose mostly 46.1 µM), most hits filed as cytotoxic; also: % is scaled to controls: 0 for no effect and ±100 for the full control effect; nearly all actives have a fitted effect of over 60% in size
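KB-V1 cells (P-gp-expressing MDR subline of KB-3-1) in phenol-red-free DMEM with 10% FBS were exposed to library compounds over a concentration series for 72 h at 37 degrees C. Viability read by CellTiter-Glo luminescence; concentration-effect curves fitted after normalization.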
12-LOX inh: Primary qHTS assay for inhibitors of human arachidonate 12S-lipoxygenase (ALOX12): Round 2. Polyunsaturated fatty acid lipoxygenase ALOX12 (Homo sapiens), P18054. purified 12hLO, xylenol orange hydroperoxide absorbance. 580,000 compounds, 1.1% hits. Potency, µM (doses to about 108 µM), for the others: at the top dose activity change, negative = inhibition, usual class: inhibitors; also: % is scaled to controls: 0 for no effect and ±100 for the full control effect
Target sequence (P18054 whole entry, looked up): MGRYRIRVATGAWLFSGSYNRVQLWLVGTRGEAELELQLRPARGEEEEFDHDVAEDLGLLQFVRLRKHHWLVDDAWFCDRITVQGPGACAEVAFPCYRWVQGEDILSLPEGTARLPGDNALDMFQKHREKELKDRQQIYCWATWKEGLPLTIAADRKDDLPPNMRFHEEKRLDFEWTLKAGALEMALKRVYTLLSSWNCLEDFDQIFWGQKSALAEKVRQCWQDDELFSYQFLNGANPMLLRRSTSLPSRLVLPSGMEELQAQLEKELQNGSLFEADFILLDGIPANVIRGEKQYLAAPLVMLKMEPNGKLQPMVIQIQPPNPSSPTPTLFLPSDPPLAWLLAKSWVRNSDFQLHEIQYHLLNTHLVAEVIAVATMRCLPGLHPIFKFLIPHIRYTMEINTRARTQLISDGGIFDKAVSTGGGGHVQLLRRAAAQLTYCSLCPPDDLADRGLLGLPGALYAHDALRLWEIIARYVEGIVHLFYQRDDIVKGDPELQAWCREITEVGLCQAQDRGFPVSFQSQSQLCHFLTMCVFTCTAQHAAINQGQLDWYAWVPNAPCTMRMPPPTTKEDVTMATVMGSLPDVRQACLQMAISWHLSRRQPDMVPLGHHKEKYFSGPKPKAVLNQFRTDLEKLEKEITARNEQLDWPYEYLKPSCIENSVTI
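Purified human 12hLO (150 nM final) in 25 mM Hepes, 0.01% Triton X-100, pH 7.0 was preincubated 15 min at room temperature with compound. Then 40 uM arachidonic acid was added, 30 min. Hydroperoxide was read by Fe-XO absorbance ratio 573/405 nm.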
SW480 rereplic: A quantitative high throughput screen for small molecules that induce DNA re-replication in SW480 colon adenocarcinoma cells; SW480 DNA re-replication, Hoechst DNA content imaging, 48 h; Potency, µM (top dose mostly 46.1 µM), for the others: top-dose re-replication activation, hits mostly activators; 340,000 compounds, 1.8% hits; also: % of control where 0% means no effect; nearly all actives have a fitted effect of over 55% in size
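First, 250 cells per well were seeded. Next, compound or vehicle (23 nL) was pinned in, plates sat 48 hr at 37 C. Finally Hoechst was added for 40 min before fluorescence scanning.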
PINK1 modulator: A Quantitative High throughput Screen to Identify Chemical Modulators of PINK1 Expression; PINK1 immunofluorescence, high-content cytometry, 24 h; Potency, µM (top dose mostly 76.6 µM), for the others: at the top dose activation (PINK1 increase), usual class: activators; 410,000 compounds, 0.2% hits; AID 624263, 2012; active = well fitted activation curve with a large enough effect; inconclusive = small, poorly fitted or top-dose-only effect; cell line not stated here; also: % of control where 0% means no effect; nearly all actives have a fitted effect of over 65% in size
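Readout is PINK1 immunofluorescence, quantified alongside mitochondrial, cell and nuclear markers by laser-scanning microplate cytometry. Cells from a stable line were exposed to compound titrations (5 concentrations) for 24 hours, with CCCP controls.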
KB-3-1 tox: qHTS assay for MDR1-selective chemotherapeutics: Primary screen using the parental adenocarcinoma cell KB-3-1. KB-3-1 viability, CellTiter-Glo ATP luminescence, 72 h. Potency, µM (doses to about 46.1 µM), actives largely listed as cytotoxic. 400,000 compounds, 1.4% hits. AID 1347075, 2019; also: % is scaled to controls: 0 for no effect and ±100 for the full control effect; nearly all actives have a fitted effect of over 60% in size
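Parental KB-3-1 viability, qHTS format: 72 h compound exposure, 37 °C; CellTiter-Glo; media-only wells and DMSO plates as controls; concentration-effect fits on corrected data.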
* marks the source's active call; other numbers are inactive results; i = inactive; ? = inconclusive; . = not tested or not shown; [ ] = remark or other dose. Hits are enriched below; roughly 5.8% of the tested compounds scored in any of these assays. Unless noted, calls follow the shape of the dose curve; as a rule, active = well fitted curve in the direction sought with a large enough effect; inconclusive = small, poorly fitted or top-dose-only effect, or another doubt; inactive = no such curve, though single readings can be large; an effect the other way counts as inactive or inconclusive. Potency is read from the fitted curve at half-maximal effect.

SMILES	MCF10A rerep	KB-V1 MDR tox	12-LOX inh	SW480 rereplic	PINK1 modulator	KB-3-1 tox
Nc1ncn([C@H]2C[C@H](O)[C@@H](CO)O2)c(=O)n1	-2%	i	?	0.23µM*	0%	i
CCn1cc([N+](=O)[O-])c(C(=O)Nc2ccn(Cc3ccccc3F)n2)n1	-7%	i	8%	-7%	-4%[38.3 µM]	i
O=C1N=C(N2CCN(c3cccc4ccccc34)CC2)S/C1=C/c1cccs1	-21%	i	0%	1%	0%	i
COC(=O)CNC(=O)C12CC3CC(C)(CC(C)(C3)C1)C2	.	.	25%	.	.	.
CCCCn1c(CN(C)Cc2ccccc2)nc2c1c(=O)n(C)c(=O)n2C	15%	2.3µM*	-8%	-10%	-3%	?
Cc1ccc(NC(=O)c2ccc(S(=O)(=O)N3CCCCC3)cc2)cc1	0%	i	27%	-12%	?	i
CCCCCCCCCCS(=O)CCCl (centres undefined)	.	.	7%	.	.	.
COc1c(S(=O)(=O)NCCCn2ccnc2)ccc(Cl)c1Cl	12µM*	i	0%	?	1%	i
Cc1ccc(C(CNC(=O)c2cc(=O)c3cc(Br)ccc3o2)N2CCCCC2)o1 (centres undefined)	.	.	-24%	.	.	.
CCOC(=O)CSC1=C(C#N)C(c2ccc(C)o2)CC(=O)N1 (centres undefined)	?	?	?	0.82µM*	7%	0.58µM*
CCN1c2cc(C(=O)Nc3ccc(Cl)c(Cl)c3)ccc2C(=O)N2CCCCCC21 (centres undefined)	.	.	6%	.	.	.
CCOC(=O)c1[nH]c(C)c(C(=O)N2CCN(c3cccc(Cl)c3)CC2)c1C	5%	13µM*	6%	-3%	0%[38.3 µM]	i
O=C(NCCc1ccco1)C(=O)NCC1OCCCN1S(=O)(=O)c1ccc(F)cc1 (centres undefined)	-2%	i	-40%	1%	0%	i
CSc1ccc(NC(=O)c2ccc3c(c2)NC(=O)CS3)cc1	.	.	-6%	.	.	.
O=C(CSc1ncnc2c1nnn2-c1ccc(F)cc1)NCc1ccco1	?	i	9%	-8%	-1%	i
CC(=O)NCCCNC(=O)c1cc(-c2ccccc2)nc2ccccc12	.	.	10%	.	.	.
O=C(C=Cc1ccc2c(c1)OCO2)c1ccccc1	18µM*	i	-4%	?	12%	i
CN(Cc1cc(=O)n2cc(Cl)ccc2n1)Cc1ccccc1Cl	.	.	2%	.	.	.
Oc1ccc(Cl)cc1C1=NNC(c2ccc(Cl)cc2)C1 (centres undefined)	18µM*	?	?	?	18%	23µM*
CCOC(CNC(=O)c1ccc(N2CCc3ccccc32)c([N+](=O)[O-])c1)OCC	17%	2.6µM*	6%	-30%	14%	?
COCCn1c(C)cc(C(=O)CSc2nc(C)nc3sc4c(c23)CCC4)c1C	?	2.6µM*	-24%	7%	?	?
CC(/C=N/NC(=O)c1nnn(-c2nonc2N)c1CN1CCCCC1)=C\c1ccccc1	7.3µM*	i	-27%	?	13%	?
CN(C)c1ccc(/C=N/NC(=O)C2COc3ccccc3O2)o1 (centres undefined)	7%	i	-13%	6%	3%	i
COc1cc2c3nnc(-c4ccc(F)cc4)c-3cn(Cc3cccc(F)c3)c2cc1OC	?	i	.	6.5µM*	?	?
Cc1cccc(C(=O)NCc2nnc(SCC(=O)NC(C)c3ccccc3)n2C)c1 (centres undefined)	-4%	i	3%	18µM*	-1%	i
SMILES	MCF10A rerep	KB-V1 MDR tox	12-LOX inh	SW480 rereplic	PINK1 modulator	KB-3-1 tox
Cc1ccc(N2N=C(c3ccc(F)cc3)CC2c2ccco2)cc1 (centres undefined)	5.8µM*	i	25µM*	?	10%	i
CC1CCc2[nH]c3ccc(C(=O)O)cc3c2C1 (centres undefined)	-2%	?	-6%	?	-1%	i
Cc1ccccc1-n1c(=O)/c(=C\c2ccco2)s/c1=C(/C#N)C(=O)Nc1ccccc1	11%	i	35µM*	4%	?	i
COc1nc(Cl)cn(-c2ccc(C)cc2)c1=O	-5%	i	20%	-6%	1%	i
CC1(C)CC(=O)C2=C(C1)N(c1cccc(C(F)(F)F)c1)C(=O)CC2c1cccs1 (centres undefined)	.	.	30%	.	.	.
Cc1nc(N2N=C(c3ccc(Cl)cc3)CC2c2ccco2)sc1C(=O)N(C)C (centres undefined)	23µM*	?	?	18µM*	4%	i
CCOCCCNC(=O)c1ccc2c(c1)OCO2	4%	i	7%	-9%	1%	i
Cn1cc(C(=O)N/N=C/C(Br)=C\c2ccccc2)ccc1=O	?	i	0%	18µM*	23%	i
C=CCSC1=NC(=O)/C(=C/c2cccs2)S1	18µM*	i	?	3%	0%	i
Cc1cc(C)n2nc(SCc3ccccc3)nc2n1	-1%	i	i	-35%	1%	i
O=C(CCc1ccccc1)NC(=S)Nc1cccc(C(=O)O)c1	-1%	i	?	-2%	-1%	i
Cn1c(=O)c2c(nc(N3CCN(C(=O)c4ccccc4)CC3)n2Cc2ccccc2)n(C)c1=O	.	.	0%	.	.	.
COc1ccc(-c2c(C(F)(F)F)[nH]n3c(=O)cc(-c4ccccc4)nc23)cc1	2.6µM*	?	11µM*	29µM*	?	i
Cc1ccc(N2C(=O)CN(Cc3cccs3)C2=S)cc1C	-1%	i	-8%	6%	3%	i
Cc1cc(C)c2cc(C(=O)N3CCCCC3)[nH]c2c1C	.	.	-40%	.	.	.
Cc1ccc(NC(=O)Cc2nn(C)c(=O)c3ccccc23)cc1F	9%	2.1µM*	20%	7%	12%	7.3µM*
COc1cccc(C(=O)N/N=C/C(Br)=C/c2ccccc2)c1	8.2µM*	3.7µM*	1%	?	1%	?
Cc1nnc(NC(=O)c2sc3ccccc3c2Cl)s1	20%	i	0%[57.4 µM]	-2%	1%	i
Cc1nc2c3c(ncn2n1)OC1=C(C(=O)CCC1)C3c1ccco1 (centres undefined)	.	.	1%	.	.	.
COc1ccc(NC(=O)c2cc(-c3ccccc3Cl)on2)cc1	3%	?	-3%	-3%	0%	i
O=C(c1ccc(Cn2cncn2)cc1)N1CCN(c2ccccc2F)CC1	.	.	-7%	.	.	.
O=C1C=C(c2ccc3[nH]ccc3c2)C[C@@H](c2ccc(F)cc2)C1	21µM*	i	?	2%	?	?
